Screening results from PubChem BioAssay.
Compounds with a hit are over-represented: about 2.4% of the library has one in this group of screens.
D2 ag-1 – HTS Assay for Allosteric Agonists of the Human D2 Dopamine Receptor: Primary Screen for Agonists; HEK293 T-REx D2 cells, calcium flux agonist mode; activation, % at 2 µM; hit rate 0.53% among 340,000;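 active means activation over 3 SD above normal in the single-dose calcium agonist read, cut at about 30% in these data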; further: 0% is about no effect
Target sequence (P14416 whole entry, looked up): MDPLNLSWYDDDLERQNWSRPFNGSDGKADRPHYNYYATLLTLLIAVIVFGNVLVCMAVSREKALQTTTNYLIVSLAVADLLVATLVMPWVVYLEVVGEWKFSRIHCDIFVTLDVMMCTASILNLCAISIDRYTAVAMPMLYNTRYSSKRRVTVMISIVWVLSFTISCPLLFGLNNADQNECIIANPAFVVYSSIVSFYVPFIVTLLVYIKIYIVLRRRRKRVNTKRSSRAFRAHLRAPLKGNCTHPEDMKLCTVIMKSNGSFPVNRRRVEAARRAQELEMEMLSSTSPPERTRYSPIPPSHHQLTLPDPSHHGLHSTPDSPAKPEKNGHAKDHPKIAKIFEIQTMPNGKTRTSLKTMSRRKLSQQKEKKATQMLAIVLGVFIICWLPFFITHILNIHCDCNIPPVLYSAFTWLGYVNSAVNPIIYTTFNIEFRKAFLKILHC
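Agonism scored from kinetic calcium signal (1 read/sec, 180 s) following compound pin transfer, after a 10 s baseline. Cells: HEK293 Trex line expressing inducible D2 receptor coupled to calcium, dye-loaded after overnight culture at 30 C.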
D2 PAM-1 – Beta-Arrestin HTS for Positive Allosteric Modulators of the Human D2 Dopamine Receptor: Potentiators | D(2) dopamine receptor (Homo sapiens), P14416 | DiscoveRx D2 beta-arrestin cells, luminescence, 90 min; 100% = 57 uM dopamine signal | potentiation, % (no concentration beside the values) | hit rate 0.23% among 360,000 | AID 624464, 2012; in the data active means potentiation above about 50%
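PathHunter D2 cells, attached overnight at 37 deg C, received compound in DMSO plus dopamine at EC20 (50 nM final) for 90 min at 37 deg C. Beta-arrestin recruitment was read as luminescence after 1 h with detection reagent at ambient temperature.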
D2 antagonist – HTS Assay for Allosteric Antagonists of the Human D2 Dopamine Receptor: Primary Screen for Antagonists; inhibition, % at 10 µM; HEK293 TREx D2 cells, calcium flux, dopamine EC80; hit rate 2% among 340,000; in the data active means inhibition above about 30%; inactive means below that, where a call was filed; further: 0% is about no effect
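HEK293 T-REx D2 cells, tet-induced, calcium dye no-wash. Cpd pintool add, 180 s kinetic, then EC80 DA, 180 s kinetic. Ca flux read.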
D2 PAM-2 – HTS Assay for Positive Allosteric Modulators of the Human D2 Dopamine Receptor: Primary Screen for Potentiators. D(2) dopamine receptor (Homo sapiens), P14416. hit rate 0.34% among 340,000. AID 485347, 2010. HEK293 T-REx D2, calcium flux, EC20 dopamine potentiation. potentiation, % at 10 µM;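 active means potentiation over 3 SD above the plate norm, cut at about 30% in these data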; further: 0% is about no effect
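Using a no-wash calcium dye in inducible, force-coupled HEK293 Trex cells expressing D2, we tracked fluorescence each second for 180 s after compound, then for 180 s after EC20 dopamine to detect augmented signalling.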
D2 ag-2 – Beta-Arrestin HTS for Positive Allosteric Modulators of the Human D2 Dopamine Receptor: Agonists; D(2) dopamine receptor (Homo sapiens), P14416; DiscoveRx PathHunter D2 beta-arrestin, luminescence, 90 min; 100% = 57 uM dopamine signal; activation, % (concentration not given with the values); hit rate 0.084% among 360,000; in the data active means activation above about 40%
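Agonist mode: compounds alone added to overnight-plated D2 PathHunter cells for 90 min at 37 C, with 57 uM final dopamine (EC100) defining full response. Beta-arrestin recruitment detected by chemiluminescent reagent, read after 1 h at ambient temperature.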
Numbers without * were called inactive.

How did COC(=O)c1ccc(-c2ccc(/C=N/N3C(=O)C4C5C=CC(C6CC56)C4C3=O)o2)cc1 (configuration not stated) do in these assays?
D2 ag-1: 0; D2 PAM-1: -5; D2 antagonist: 1; D2 PAM-2: -3; D2 ag-2: -2

What do the screens show for `C/C(=N\O)c1c(O)cc(-c2ccccc2)n(-c2ccccc2)c1=O`?
D2 ag-1: 31*; D2 PAM-1: -1; D2 antagonist: -6; D2 PAM-2: -24; D2 ag-2: -8

Results for CC(=O)N1CCCC1c1nc2ccccc2n1Cc1cccc(Cl)c1 (configuration not stated) ?
D2 ag-1: 0; D2 PAM-2: 1

Results for O=C(NC1CCCC1)C1CCC(CNS(=O)(=O)c2ccccc2)CC1 (configuration not stated) ?
D2 ag-1: -1; D2 PAM-1: -7; D2 antagonist: -4; D2 PAM-2: -2; D2 ag-2: -4

What do the screens show for `CCc1ccc(N2CC(C)Cn3c2nc2c3c(=O)n(CC(=O)O)c(=O)n2C)cc1` (configuration not stated)?
D2 ag-1: 0; D2 PAM-2: 0

What do the screens show for `COc1ccccc1C1SCCN1S(=O)(=O)c1ccccc1` (configuration not stated)?
D2 PAM-1: -7; D2 ag-2: 0

Results for CCNC(=O)CC1C(=O)N(c2ccccc2)C(=O)N1Cc1ccc(F)cc1 (configuration not stated) ?
D2 ag-1: 0; D2 PAM-2: 2

Results for CN(CC(=O)Nc1ccc(F)cc1)C(=O)COc1ncnc2ccccc12 ?
D2 ag-1: 0; D2 PAM-1: 2; D2 antagonist: 3; D2 PAM-2: -6; D2 ag-2: -2

What do the screens show for `CC(=O)N1CCOc2ccc(S(=O)(=O)N3CCC(C(=O)Nc4cc(C)cc(C)c4)CC3)cc21`?
D2 ag-1: -1; D2 PAM-1: -23; D2 antagonist: 52*; D2 PAM-2: -12; D2 ag-2: -2

What do the screens show for `CNC(=S)NC1CC2CCC(C1)N2Cc1ccccc1` (configuration not stated)?
D2 ag-1: 1; D2 PAM-1: -27; D2 antagonist: 64*; D2 PAM-2: -26; D2 ag-2: -2

What do the screens show for `COCc1cc(C)nc2c1C(=O)NC(c1ccc(C)cc1)N2Cc1ccccc1` (configuration not stated)?
D2 ag-1: 0; D2 PAM-2: 7

How did O=C1C2CCCCN2C(=O)N1CCCCN1CCN(c2cccc(Br)c2)CC1 (configuration not stated) do in these assays?
D2 ag-1: 40*; D2 PAM-1: -1; D2 antagonist: 87*; D2 PAM-2: -26; D2 ag-2: -1

What do the screens show for `CCN1C(=O)[C@H]2[C@@H](c3ccc(-c4ccc(C(C)=O)cc4)c(OC)c3)N[C@@](Cc3ccccc3)(C(=O)OC)[C@H]2C1=O`?
D2 ag-1: 0; D2 PAM-1: -3; D2 antagonist: 32*; D2 PAM-2: 7; D2 ag-2: 1

How did Cn1c(-c2ccc(CN3CCCCC3)o2)nc2ccccc21 do in these assays?
D2 ag-1: 0; D2 PAM-1: -42; D2 antagonist: 34*; D2 PAM-2: -21; D2 ag-2: -5

How did CC(C)Cc1nnc(NS(=O)(=O)Cc2ccccc2)s1 do in these assays?
D2 ag-1: 0; D2 PAM-1: 0; D2 antagonist: 32*; D2 PAM-2: 6; D2 ag-2: 0

What do the screens show for `CSCCC(NC(=O)COc1ccccc1)C(=O)N1CC(C)CC(C)C1` (configuration not stated)?
D2 ag-1: 0; D2 PAM-1: -2; D2 antagonist: -3; D2 PAM-2: 7; D2 ag-2: 3

Results for CCCn1c2ccccc2c2nnc(SCC(=O)OC)nc21 ?
D2 ag-1: 0; D2 PAM-1: -2; D2 antagonist: -24; D2 PAM-2: 14; D2 ag-2: -3

Results for COc1ccc(C2CC(c3cccc(Cl)c3)=NN2c2ccc(S(N)(=O)=O)cc2)cc1 (configuration not stated) ?
D2 PAM-1: -3; D2 ag-2: -2

How did CC1CCc2cc(F)ccc2N1S(=O)(=O)c1ccc(Cl)nc1 (configuration not stated) do in these assays?
D2 ag-1: -1; D2 PAM-1: 2; D2 antagonist: 35*; D2 PAM-2: -6; D2 ag-2: 0

How did Cc1ccc(CCNC(=O)c2oc(=O)c3ccccc3c2-c2ccc(C)cc2)cc1 do in these assays?
D2 ag-1: 1; D2 PAM-2: 1
